# Screening results deposited in PubChem by National Center for Advancing Translational Sciences (NCATS).
# Compounds with a hit are over-represented: about 6% of the library has one in this group of screens.
# D1 potentiator – potentiators of human D1 dopamine receptor. P21728. HEK293 TREx D1 cells, calcium flux, dopamine EC20 potentiation. potentiation, % at 10 µM. 0.036% of 360,000 active. AID 504651; in the data active = potentiation above about 30%; also: 0% is about no effect
# Target sequence (P21728 whole entry, looked up): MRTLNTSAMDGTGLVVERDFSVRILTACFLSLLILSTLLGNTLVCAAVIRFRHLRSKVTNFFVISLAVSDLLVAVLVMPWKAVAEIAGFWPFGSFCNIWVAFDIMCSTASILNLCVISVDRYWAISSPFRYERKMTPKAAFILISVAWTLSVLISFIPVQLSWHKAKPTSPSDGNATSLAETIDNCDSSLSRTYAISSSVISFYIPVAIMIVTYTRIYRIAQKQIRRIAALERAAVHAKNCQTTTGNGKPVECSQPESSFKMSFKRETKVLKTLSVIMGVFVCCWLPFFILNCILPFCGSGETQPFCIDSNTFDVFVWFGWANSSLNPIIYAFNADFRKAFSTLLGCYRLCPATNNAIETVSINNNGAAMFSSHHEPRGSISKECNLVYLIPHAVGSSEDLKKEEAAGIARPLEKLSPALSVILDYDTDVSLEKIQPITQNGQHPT
# D1 antag – human D1 dopamine receptor antagonism; P21728; activity change, negative = inhibition, % at 10 µM; HEK293 TREx D1 cells, calcium flux, dopamine EC80; active compounds read low; 3.2% of 360,000 active; in the data active = activity change below about -30%; also: % is scaled to controls: 0 for no effect and ±100 for the full control effect
#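 Tetracycline-induced HEK293 Trex D1 cells, force-coupled to calcium, dye-loaded; compounds added and read 180 s, then EC80 dopamine added and calcium flux tracked kinetically another 180 s.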
# DRD3 antagonist – antagonists of human D3 dopamine receptor; P35462; 2.5% of 360,000 active; D3R cells, DiscoveRx beta-arrestin luminescence, antagonist mode; active compounds read low; AID 652054; max response, negative = inhibition, %; in the data active = max response below about -50%; inconclusive = no clear call, values can overlap the other calls; also: % is scaled to controls: 0 for no effect and ±100 for the full control effect
#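 Cells expressing the human receptor were seeded at 1500 cells/well, incubated overnight at 37 degrees C in 5% CO2, then exposed to library compounds with dopamine controls for 90 minutes at 37 degrees C before luminescent detection.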
# DRD3 agonist – activates the human D3 dopamine receptor | P35462 | D3R DiscoveRx beta-arrestin cells, luminescence, 90 min | max activation, % | 0.58% of 410,000 active; in the data active = max activation above about 30%; also: 0% is about no effect
#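 Cells at 1500/well, incubated overnight, then treated with pinned compounds (dopamine as control) for 90 min at 37 degrees C. DiscoveRx reagent added for 30 - 60 minutes at room temperature; luminescence read.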
# D1 agonist – human D1 receptor agonism | HEK293 T-REx D1 cells, calcium flux, agonist mode | activation, % at 2 µM | 1% of 360,000 active; in the data active = activation above about 30%; also: 0% is about no effect
#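 Agonism was scored from calcium flux recorded over 180 s (1 read/s) after pintool compound addition, following a 10-cycle baseline. Cells were inducible force-coupled HEK293 TREx D1, plated overnight at 30 C and loaded with no-wash calcium dye.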
# Active calls of the source: *; u = inconclusive; x = not tested or not shown.
SMILES,D1 potentiator,D1 antag,DRD3 antagonist,DRD3 agonist,D1 agonist
Cc1ccc(CNC(=O)c2ccccc2NC(=O)c2nsc3ccccc23)cc1,-1,-1,x,-7,2
CCCN(CCC)CCCNC(=O)c1cc2c(-c3ccc(OC)c(OC)c3)nn(C)c2s1,1,5,-92*,-15,1
CCCOc1ccc(NC(=O)CC2C(=O)N(c3cccc(OC)c3)C(=O)N2Cc2cccs2)cc1 (stereo unspecified),1,2,x,2,2
COc1ccccc1N1C(=O)c2cccc3c(N(C)CCO)ccc(c23)C1=O,1,5,6,4,56*
OCCCN=c1cc(-c2ccccc2)oc2ccc(Cl)cc12,-7,-27,-13,0,1
Cc1ccc2sc(N(CCN(C)C)C(=O)c3ccc4ccccc4c3)nc2c1C,-3,2,-73*,0,7
COc1ccc(N2CCN(C(=O)C3(S(=O)(=O)c4ccc(C)cc4)CC3)CC2)cc1,-3,-58*,-2,-11,3
CC1CCC2C(=O)N(c3ccc(NC4CCN(Cc5ccccc5)CC4)c([N+](=O)[O-])c3)C(=O)C2C1 (stereo unspecified),0,0,-50*,-22,0
COc1ccc(-c2cc(C(=O)N/N=C/c3cc(OC)c(OC)cc3OC)c3ccccc3n2)cc1,x,x,20,10,x
CC(=O)Nc1ccc(Nc2nc(-c3ccccc3)nc3ccccc23)cc1,-4,-2,69,-9,1
O=C(COC(=O)Cc1cccs1)Nc1ccc(OC(F)(F)F)cc1,-2,-7,-13,-4,0
CN(CCCC[C@H](CNCc1ccc(-c2ccccc2)cc1)N1C[C@H](c2ccccc2)N(CCc2ccc(Cl)c(Cl)c2)C(=O)C1=O)Cc1ccc(-c2ccccc2)cc1,2,10,x,x,3
Cc1noc(C)c1C(=O)Nc1nc(-c2ccccc2Cl)cs1,-5,-25,28,13,2
O=C(NCc1ccccc1Cl)c1ccc(CS(=O)Cc2ccc(Cl)cc2)o1 (stereo unspecified),6,-46*,2,0,3
COc1ccccc1N1CCN(CCCCN2C(=O)C3CCCN3C2=O)CC1 (stereo unspecified),x,x,-87*,-18,x
Nc1nc2c(ncn2[C@H]2C[C@H](O)[C@@H](CO)O2)c(=O)[nH]1,-5,-30*,0,-8,1
Cc1ccc(OCC(=O)Nc2ccccc2C(=O)OCc2cc(=O)n3nc(C4CC4)sc3n2)cc1,0,-3,x,37*,-1
Cc1cccc(OCC(=O)N(Cc2sccc2C)C2CCS(=O)(=O)C2)c1 (stereo unspecified),0,2,x,9,-2
Cc1ccc(S(=O)(=O)NC2CCCCCCC2)cc1,4,-11,-15,-3,3
CC(C)Oc1ccc(C(=O)OC(C)C(=O)NC2CCCCC2C)cc1 (stereo unspecified),-7,-48*,-11,1,10
COc1ccc(N2CCN(CC(O)COc3ccccc3[N+](=O)[O-])CC2)cc1 (stereo unspecified),-7,-20,-54*,-12,5
COC(=O)/C(=N/Nc1ccccc1C)Sc1nnc(C(O)c2ccccc2)n1-c1ccccc1 (stereo unspecified),-2,0,-4,0,3
O=C(Nc1ccccc1C(=O)Nc1ccccn1)c1ccccc1F,0,-2,-5,-2,5
N/C(=N\OC(=O)c1ccc(Cl)c([N+](=O)[O-])c1)c1ccccc1,-4,-21,-65*,2,6
CCOc1ccc(NC(=O)CN(C)S(=O)(=O)c2ccc3c(c2)c(=O)n(C)c(=O)n3C)cc1,-2,-25,x,0,-1
SMILES,D1 potentiator,D1 antag,DRD3 antagonist,DRD3 agonist,D1 agonist
COc1cc(OC)c(NS(=O)(=O)c2ccc3c(c2)NC(=O)CO3)cc1Cl,-1,-8,21,8,8
CCN(CC)C(=O)c1ccc(COc2ccc(Cl)c(C)c2)o1,-18,-31*,-21,10,8
COc1ccc(Cn2c(=O)n(-c3ccc(C)cc3)c(=O)c3c2c2cc(C)ccc2n3C)cc1,0,-6,x,37*,3
CC(C)c1ccc(Nc2sc(C(=O)c3ccccc3)c(N)c2S(=O)(=O)c2ccccc2)cc1,0,8,x,0,13
CN(C)CCCNc1nc2cc(-c3cccc(Cl)c3)sc2c(=O)n1C,x,x,-60*,-21,x
Cc1cc(O)c(C(c2ccc(Cl)cc2)N2CCN(c3ccccc3)CC2)c(=O)n1Cc1ccco1 (stereo unspecified),2,6,x,-16,0
O=S(=O)(NCc1nc2cccnc2n1Cc1ccccc1Cl)c1ccc(F)c(Cl)c1,-1,2,x,1,1
CC[C@H](C)[C@@H](CO)NC(=O)[C@H]1O[C@@H](n2ccc(N)nc2=O)[C@H](O)[C@@H]1O,x,x,0,-7,x
O=C(Nc1ccc(Oc2ccccc2)cc1)c1csc([C@@H]2O[C@H](CO)[C@H](O)[C@H](O)[C@H]2O)n1,x,x,-92*,-20,x
CCCCCCCCCCOC(=O)Cn1c(COc2ccc(Cl)cc2)[n+](C)c2ccccc21,-12,-42*,16,1,137*
COc1cc(OC)cc(C(=O)N[C@@H](CCSC)c2nc3ccccc3[nH]2)c1,-2,-19,-56*,-7,0
COC(=O)c1c(C(=O)OC)c(C)n(Cc2ccco2)c1C,-5,-68*,-12,3,1
Cc1ccc(-c2noc(CCC(=O)NCCCN3CCN(c4ccc(F)cc4)CC3)n2)cc1,-14,-83*,0,-21,25
COC(=O)c1ccccc1NC(=O)CN1CCN(C23CC4CC(CC(C4)C2)C3)CC1,-1,-27,-76*,-39,2
COC(=O)c1cc(Br)c(=O)n(Cc2ccco2)c1,1,-8,-52*,-9,1
CC(C)c1ccc(/C=C2\SC(=S)N(CC(=O)NCCCN3CCOCC3)C2=O)cc1,-4,-35*,-1,-5,10
COc1ccc(OC)c(CCNc2ncnc3onc(-c4ccc(F)cc4)c23)c1,-3,-32*,x,-6,33*
CCOC(=O)c1ccc(NC(=O)Nc2ccon2)cc1,-2,-11,u,-10,9
CCOC(=O)C1(CCOC)CCN(Cc2ccncc2)CC1,-4,2,9,-3,2
CCOC(=O)C1=C(COCCN)NC(C)=C(C(=O)OC)C1c1ccccc1Cl (stereo unspecified),-4,36,4,-8,48*
O=C1CCC[C@@H]2C[C@@]3(C[C@@H]4CCN1[C@H]24)Nc1cc([N+](=O)[O-])ccc1NC3=NC1CCCCC1,x,x,u,-43,x
CC1CN(S(=O)(=O)c2cccc(C(=O)OCc3cc(=O)oc4cc(O)ccc34)c2)CC(C)O1 (stereo unspecified),-7,-8,-56*,-10,1
CCCC(CCC)C(=O)Nc1cccc(-c2cn3c(n2)SCC3)c1,-3,-5,0,-1,0
OCC1(CCCc2ccccc2)CCN(Cc2cc(F)ccc2F)CC1,-3,-7,3,-1,7
c1ccc(-c2noc(-c3cccnc3NCc3ccco3)n2)cc1,2,2,x,2,12
